This is part of a sample that, as a whole, favours compounds with a hit. Of some 83,000 tested, about 20% had one in any assay.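 Single-dose data. Exposure time 48 hours. Values below 10 considered active.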 Activity calls are given as the source filed them.
Experiments:
Assay in all cases: NCI-60 one-dose screen, 48 h (100 = growth as untreated, 0 = no growth, -100 = all killed)
Details in all cases: 10 µM unless noted
[1] = test system: EKVX NSCLC
[2] = test system: SN12C renal
[3] = test system: UO-31 renal
[4] = test system: TK-10 renal
[5] = test system: ACHN renal
[6] = test system: CAKI-1 renal
[7] = test system: A498 renal
[8] = test system: CCRF-CEM leukemia
[9] = test system: MOLT-4 leukemia
[10] = test system: SR leukemia

Measured: growth

O=C(CSc1nc2c(n1Nc1ccccc1)-c1ccccc1SC2)Nc1nc(-c2ccc(Cl)cc2)cs1
inactive: [1] 69.8% | [2] 73.8% | [3] 79.7% | [4] 110% | [5] 96.5% | [6] 72.8% | [7] 55% | [8] 44.8% | [9] 78.4% | [10] 27%

c1ccc(Nc2nnc(-c3cc(-c4cccnc4)n(-c4ccccc4)n3)s2)cc1
inactive: [1] 83% | [2] 87.7% | [3] 56.9% | [4] 88.6% | [5] 81.7% | [6] 46.4% | [7] 74.4% | [8] 72.6% | [9] 56.5% | [10] 67.1%

CCN(CC)c1ccc(CN(CC(=O)c2ccc(Cl)c(Cl)c2)Cc2ccccc2)cc1
inactive: [1] 108% | [2] 101% | [3] 81.9% | [4] 117% | [5] 107% | [6] 92.3% | [7] 92.1% | [8] 97.8% | [9] 98% | [10] 88.3%

CC12CCCCC1C(C(N)=O)C(=O)O2 (stereo not given)
inactive: [1] 123% | [2] 97.9% | [3] 93.9% | [4] 100% | [5] 112% | [6] 104% | [7] 124% | [8] 102% | [9] 98.1% | [10] 94.6%

Nc1nc2ncc(CCNc3ccc(C(=O)NC(CCC(=O)O)C(=O)O)cc3)nc2c(=O)[nH]1 (stereo not given)
inactive: [1] 119% | [2] 108% | [3] 70.7% | [4] 107% | [5] 103% | [6] 114% | [7] 95.8% | [8] 77.1% | [9] 145% | [10] 133%

O=C(Nc1ccncc1)C(=O)c1cn(S(=O)(=O)c2cccc(F)c2)c2ccccc12
inactive: [1] 35.4% | [2] 49.1% | [3] 56.7% | [4] 84.1% | [5] 55.9% | [6] 33.5% | [7] 60.2% | [8] 38.7% | [9] 35% | [10] 16.5%

Cc1c(NCc2nnc3n(Cc4ccccc4)c(=O)c4c5c(sc4n23)CCCC5)c(=O)n(-c2ccccc2)n1C
inactive: [1] 84.7% | [2] 96.5% | [3] 71.4% | [4] 93.3% | [5] 96% | [6] 78% | [7] 75.1% | [9] 52.7% | [10] 68.7%
active: [8] 4.57%

O=C(c1nn(-c2ccc(Cl)cc2)cc1O)n1nc(C(F)(F)F)cc1-c1ccccc1
active: [6] -20.6% | [8] 0.973% | [10] -30.4%
inactive: [1] 31.5% | [2] 45.9% | [3] 37% | [4] 69.3% | [5] 38.8% | [7] 76% | [9] 13.1%

CCn1c2c(c3ccccc31)SC1c3cccn3CCN1C2=S (stereo not given)
inactive: [1] 107% | [2] 98.3% | [3] 84.9% | [4] 89% | [5] 99.1% | [6] 88.3% | [7] 115% | [8] 81.2% | [9] 88.8% | [10] 109%
